# Many of the other results were omitted from the sample, so the strongest signals are more common in it than they were.
# B1: Blon2468mut (Bifidobacterium longum) (protein)
# chain: MTFIKQMMPRYVASMTAGIVAAAMAATCAFAPVANADAVSPTQETIQSTGRHFMVYYRAWRDVTMKGVNTDLPDDNWISMYDIPYGVDVVNIFSYVPSGQEEQAQPFYDKLKSDYAPYLHSRGIKLVRGIDYTGVAVNGFRTFMKEQNKTESEATEADYDAYAKQVIDKYMISVGLDGLDIDMQAHPNDADVKISDNVIRALSKHIGPKSAKPDTTMFLYDTNGSYLNPFKNVAECFDYVAYQQYGSSSDRTARAAADYQPYIGNEFVPGLTFPEEGDMNNRWYDATEPYEESHFYQVASYVREHNLGGMFVYALDRDGRNYDEDLRRIVPSNLLWTKTAIAESEGMALDTAKTAANHYLDRMSLRQVIDDNAASADKARDMVGKAANLYETNKAVLGGDYGEGFSNTYDPTLEAGLLGIDISVLQQQIDKSSEIIGADTAESDAKTALRMARDAAIDGLTGKIYTADQVSAWSQALKAALDATVPVPTPDSTDQNGNRDKVTNHKVQGQPKQLSATGISTDIIVAVGVTLAIAGVALSLSRKLS
# Experiments:
# Test in all cases: glycan array binding signal (z-score within array); higher = stronger binding
# Details in all cases: glycan notation: IUPAC condensed, linker removed
# [1] = target: Fuc(a1-2)Gal(b1-3)GlcNAc6S
# Method in brief: (§1)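 The binding signal is a Z-score computed within each array and averaged over linkers. Arrays of the same protein sequence at different concentrations or buffers were also averaged together. Data originate from 3228 arrays in the Consortium for Functional Glycomics database, kept only where the protein sequence was available.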
# [2] = target: Fuc(a1-2)Gal(b1-3)[Fuc(a1-4)]GlcNAc(b1-2)Man(a1-3)[Fuc(a1-2)Gal(b1-3)[Fuc(a1-4)]GlcNAc(b1-2)Man(a1-6)]Man(b1-4)GlcNAc(b1-4)[Fuc(a1-6)]GlcNAc(b1-4)[Fuc(a1-6)]GlcNAc
# Method in brief: as §1
# [3] = target: Fuc(a1-2)Gal(b1-4)GlcNAc(b1-2)Man(a1-3)[Fuc(a1-2)Gal(b1-4)GlcNAc(b1-2)Man(a1-6)]Man(b1-4)GlcNAc(b1-4)GlcNAc
# Method in brief: as §1
# [4] = target: Fuc(a1-2)Gal(b1-4)GlcNAc(b1-2)[Fuc(a1-2)Gal(b1-4)GlcNAc(b1-4)]Man(a1-3)[Fuc(a1-2)Gal(b1-4)GlcNAc(b1-2)Man(a1-6)]Man(b1-4)GlcNAc(b1-4)GlcNAc
# Method in brief: as §1
# [5] = target: Fuc(a1-2)Gal(b1-4)GlcNAc(b1-3)Gal(b1-4)GlcNAc(b1-2)Man(a1-3)[Fuc(a1-2)Gal(b1-4)GlcNAc(b1-3)Gal(b1-4)GlcNAc(b1-2)Man(a1-6)]Man(b1-4)GlcNAc(b1-4)GlcNAc
# Method in brief: as §1
# [6] = target: Fuc(a1-2)Gal(b1-4)[Fuc(a1-3)]GlcNAc
# Method in brief: as §1
# [7] = target: Fuc(a1-2)Gal(b1-4)[Fuc(a1-3)]GlcNAc(b1-2)[Fuc(a1-2)Gal(b1-4)[Fuc(a1-3)]GlcNAc(b1-4)]Man(a1-3)[Fuc(a1-2)Gal(b1-4)[Fuc(a1-3)]GlcNAc(b1-2)Man(a1-6)]Man(b1-4)GlcNAc(b1-4)GlcNAc
# Method in brief: as §1
# [8] = target: Fuc(a1-2)Gal6S(b1-3)GlcNAc6S
# Method in brief: as §1
# [9] = target: Fuc(a1-2)[Gal(a1-3)]Gal(b1-3)GlcNAc(b1-2)Man(a1-3)[Fuc(a1-2)[Gal(a1-3)]Gal(b1-3)GlcNAc(b1-2)Man(a1-6)]Man(b1-4)GlcNAc(b1-4)[Fuc(a1-6)]GlcNAc
# Method in brief: as §1
# [10] = target: Fuc(a1-2)[Gal(a1-3)]Gal(b1-4)[Fuc(a1-3)]GlcNAc
# Method in brief: as §1
# [11] = target: Fuc(a1-2)[GalNAc(a1-3)]Gal(b1-3)GlcNAc(b1-2)Man(a1-3)[Fuc(a1-2)[GalNAc(a1-3)]Gal(b1-3)GlcNAc(b1-2)Man(a1-6)]Man(b1-4)GlcNAc(b1-4)[Fuc(a1-6)]GlcNAc
# Method in brief: as §1
# [12] = target: Fuc(a1-2)[GalNAc(a1-4)]Gal(b1-4)GlcNAc
# Method in brief: as §1
# [13] = target: Fuc(a1-2)[GalNAc(b1-3)]Gal
# Method in brief: as §1
# [14] = target: Fuc(a1-3)[Gal(b1-4)]GlcNAc(b1-2)Man
# Method in brief: as §1
# [15] = target: Gal(a1-3)Gal(b1-3)GlcNAc(b1-2)Man
# Method in brief: as §1
# [16] = target: Gal(a1-3)Gal(b1-4)[Fuc(a1-3)]GlcNAc
# Method in brief: as §1
# [17] = target: Gal(a1-3)[Gal(a1-4)]Gal(b1-4)GlcNAc
# Method in brief: as §1
# [18] = target: Gal(b1-3)GlcNAc
# Method in brief: as §1
# [19] = target: Gal(b1-3)GlcNAc(b1-2)Man
# Method in brief: as §1
# [20] = target: Gal(b1-3)GlcNAc(b1-2)Man(a1-3)[GlcNAc(b1-4)][Gal(b1-3)GlcNAc(b1-2)Man(a1-6)]Man(b1-4)GlcNAc(b1-4)GlcNAc
# Method in brief: as §1
# [21] = target: Gal(b1-3)GlcNAc(b1-3)Gal(b1-4)GlcNAc(b1-2)Man(a1-3)[Gal(b1-3)GlcNAc(b1-3)Gal(b1-4)GlcNAc(b1-2)Man(a1-6)]Man(b1-4)GlcNAc(b1-4)GlcNAc
# Method in brief: as §1
# [22] = target: Gal(b1-3)GlcNAc(b1-3)Gal(b1-4)GlcNAc(b1-2)[Gal(b1-3)GlcNAc(b1-3)Gal(b1-4)GlcNAc(b1-6)]Man(a1-6)[Gal(b1-3)GlcNAc(b1-3)Gal(b1-4)GlcNAc(b1-2)Man(a1-3)]Man(b1-4)GlcNAc(b1-4)[Fuc(a1-6)]GlcNAc
# Method in brief: as §1
# [23] = target: Gal(b1-3)GlcNAc(b1-3)Gal(b1-4)GlcNAc(b1-3)Gal(b1-4)GlcNAc(b1-2)[Gal(b1-3)GlcNAc(b1-3)Gal(b1-4)GlcNAc(b1-3)Gal(b1-4)GlcNAc(b1-6)]Man(a1-6)[Gal(b1-3)GlcNAc(b1-3)Gal(b1-4)GlcNAc(b1-3)Gal(b1-4)GlcNAc(b1-2)Man(a1-3)]Man(b1-4)GlcNAc(b1-4)[Fuc(a1-6)]GlcNAc
# Method in brief: as §1
# [24] = target: Gal(b1-3)[Fuc(a1-4)]GlcNAc(b1-6)GalNAc
# Method in brief: as §1
# [25] = target: Gal(b1-4)GlcNAc(b1-2)Man(a1-6)[GlcNAc(b1-2)Man(a1-3)]Man(b1-4)GlcNAc(b1-4)GlcNAc
# Method in brief: as §1
# [26] = target: Gal(b1-4)GlcNAc(b1-3)Gal(b1-4)GlcNAc(b1-3)Gal(b1-4)GlcNAc(b1-3)Gal(b1-4)GlcNAc(b1-3)Gal(b1-4)GlcNAc(b1-2)Man(a1-3)[Gal(b1-4)GlcNAc(b1-3)Gal(b1-4)GlcNAc(b1-3)Gal(b1-4)GlcNAc(b1-3)Gal(b1-4)GlcNAc(b1-3)Gal(b1-4)GlcNAc(b1-2)Man(a1-6)]Man(b1-4)GlcNAc(b1-4)[Fuc(a1-6)]GlcNAc
# Method in brief: as §1
# [27] = target: Gal3S(b1-4)[Fuc(a1-3)]Glc6S
# Method in brief: as §1
# [28] = target: Gal6P(b1-4)GlcNAc
# Method in brief: as §1
# [29] = target: GalNAc(b1-3)GlcNAc
# Method in brief: as §1
# [30] = target: Glc(a1-4)Glc(a1-4)Glc(a1-4)Glc
# Method in brief: as §1
binder,measurement,setting,value
B1,glycan array binding signal (z-score),[1],-0.052
same,glycan array binding signal (z-score),[2],-0.074
same,glycan array binding signal (z-score),[3],-0.068
same,glycan array binding signal (z-score),[4],-0.045
same,glycan array binding signal (z-score),[5],0.003
same,glycan array binding signal (z-score),[6],-0.065
same,glycan array binding signal (z-score),[7],-0.036
same,glycan array binding signal (z-score),[8],0.078
same,glycan array binding signal (z-score),[9],-0.055
same,glycan array binding signal (z-score),[10],-0.049
same,glycan array binding signal (z-score),[11],-0.036
same,glycan array binding signal (z-score),[12],-0.021
same,glycan array binding signal (z-score),[13],-0.061
same,glycan array binding signal (z-score),[14],-0.022
same,glycan array binding signal (z-score),[15],-0.087
same,glycan array binding signal (z-score),[16],-0.083
same,glycan array binding signal (z-score),[17],0.009
same,glycan array binding signal (z-score),[18],-0.068
same,glycan array binding signal (z-score),[19],-0.078
same,glycan array binding signal (z-score),[20],-0.042
same,glycan array binding signal (z-score),[21],-0.09
same,glycan array binding signal (z-score),[22],0.03
same,glycan array binding signal (z-score),[23],0.124
same,glycan array binding signal (z-score),[24],-0.056
same,glycan array binding signal (z-score),[25],-0.055
same,glycan array binding signal (z-score),[26],-0.046
same,glycan array binding signal (z-score),[27],0.006
same,glycan array binding signal (z-score),[28],-0.066
same,glycan array binding signal (z-score),[29],-0.05
same,glycan array binding signal (z-score),[30],-0.064
